Inconclusive results are not listed. Calls of active or inactive are those of the source. The calls were made as follows: active = hit-call score of the fitted dose curve at least 0.9, where 1 is the maximum; inconclusive = response in the unintended direction; inactive = score below 0.9.

A short description of the assay: Tanguay_ZF_120hpf_SNOU_legacy: (Legacy) Oregon State University Tanguay Lab 120 Hour Post-fertilization zebrafish Assay for Snout Malformation (AID 2283637). In a few lines: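 Dechorionated zebrafish, individually housed from 6 hpf in covered, sealed wells at 28C with 0.64% DMSO vehicle, were examined at 120 hpf for snout malformation. Responses were binary and analysed positive-direction relative to DMSO.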
With `O=c1n(CC2CO2)c(=O)n(CC2CO2)c(=O)n1CC1CO1` (stereo not drawn), the molecule was classed as inactive.
For the molecule `O=C1CCC(N2C(=O)c3ccccc3C2=O)C(=O)N1` (stereo not drawn), the result was inactive.
With `Cc1ccc(S(=O)(=O)O)cc1C`, the molecule was classed as inactive.
Regarding `C1N2CN3CN1CN(C2)C3`, the outcome was inactive.
The same measure, in the same setting: then `COC(=O)c1c(Cl)c(Cl)c(C(=O)OC)c(Cl)c1Cl`, with “inactive”; and `CN(C)c1ccc(N=NS(=O)(=O)O)cc1`, with “inactive”; and `O=C1OC(=O)C2C3C=CC(C3)C12` (stereo not drawn), with “inactive”.
Still for that read-out and setting: under `COC(=O)c1ccccc1O` stands “inactive”; under `O=C(CCCCCCCCc1cccnc1)N1CCC(C=C(c2ccccc2)c2ccccc2)CC1`, “inactive”; under `C[C@](N)(Cc1ccc(O)c(O)c1)C(=O)O`, “inactive”.
As for `Cn1cnc([N+](=O)[O-])c1Sc1ncnc2nc[nH]c12`, the result was inactive.
As to `O=C1CCCCCN1`, the call was inactive.
Consider `Oc1ccc2c(c1)-c1ccccc1C2`, for which the AC50 was 39.3 µM (active).
On the same count and under the same terms, under `CCC(C)(C)C(=O)O[C@H]1C[C@@H](C)C=C2C=C[C@H](C)[C@H](CC[C@@H]3C[C@@H](O)CC(=O)O3)[C@H]21` stands 0.796 µM (active).
Consider `Nc1cccc(N)c1`, for which the outcome was inactive.
In the case of `Nc1nc2ncc(CNc3ccc(C(=O)N[C@@H](CCC(=O)O)C(=O)O)cc3)nc2c(=O)[nH]1`, the molecule was called inactive.
Still for that read-out and setting: then `Cn1c(=O)c2c(ncn2C)n(C)c1=O`, with “inactive”.
Take `O=C(OC[C@H]1O[C@@H](OC(=O)c2cc(O)c(O)c(OC(=O)c3cc(O)c(O)c(O)c3)c2)[C@H](OC(=O)c2cc(O)c(O)c(OC(=O)c3cc(O)c(O)c(O)c3)c2)[C@@H](OC(=O)c2cc(O)c(O)c(OC(=O)c3cc(O)c(O)c(O)c3)c2)[C@@H]1OC(=O)c1cc(O)c(O)c(OC(=O)c2cc(O)c(O)c(O)c2)c1)c1cc(O)c(O)c(OC(=O)c2cc(O)c(O)c(O)c2)c1`: the molecule was called inactive.

One may read the AC50 as the midpoint of the concentration-response curve, whichever way the signal moves.

Source of the values: PubChem BioAssay (EPA / NIEHS).
